Experimental data published in paper PMC11006913.

What was measured:
Assay in all cases: PBM; 200 nM protein, PBS
Conditions in all cases: dsDNA, one strand shown
HESX1 [1] = biological target: HESX1 (Homo sapiens, UniProt Q9UBX0 95-180, R165K)
HESX1 [2] = biological target: HESX1 (Homo sapiens, UniProt Q9UBX0 95-180)
PROP1 [3] = biological target: PROP1 (Homo sapiens, UniProt O75360 56-141)
HESX1 [4] = biological target: HESX1 (Homo sapiens, UniProt Q9UBX0 95-180, R109Q)
PROP1 [5] = biological target: PROP1 (Homo sapiens, UniProt O75360 56-141, R99H)
HESX1 [6] = biological target: HESX1 (Homo sapiens, UniProt Q9UBX0 95-180, P111T)
PROP1 [7] = biological target: PROP1 (Homo sapiens, UniProt O75360 56-141, F88S)
HESX1 [8] = biological target: HESX1 (Homo sapiens, UniProt Q9UBX0 95-180, F115L)
SHOX [9] = biological target: SHOX (Homo sapiens, UniProt O15266 103-189)
ALX4 [10] = biological target: ALX4 (Homo sapiens, UniProt Q9H161 200-286)
ALX4 [11] = biological target: ALX4 (Homo sapiens, UniProt Q9H161 200-286, Q225E)
ALX1 [12] = biological target: ALX1 (Homo sapiens, UniProt Q15699 118-204, L144V)
ALX3 [13] = biological target: ALX3 (Homo sapiens, UniProt O95076 139-225, N203Q)
SHOX [14] = biological target: SHOX (Homo sapiens, UniProt O15266 103-189, R173C)
ALX1 [15] = biological target: ALX1 (Homo sapiens, UniProt Q15699 118-204, L144R)
ALX3 [16] = biological target: ALX3 (Homo sapiens, UniProt O95076 139-225)
ALX3 [17] = biological target: ALX3 (Homo sapiens, UniProt O95076 139-225, L168Q)
ALX3 [18] = biological target: ALX3 (Homo sapiens, UniProt O95076 139-225, L168V)
ALX1 [19] = biological target: ALX1 (Homo sapiens, UniProt Q15699 118-204)
ALX3 [20] = biological target: ALX3 (Homo sapiens, UniProt O95076 139-225, N203S)
Chain of ALX3 (Homo sapiens, UniProt O95076 139-225, N203S) (O95076 139-225 N203S): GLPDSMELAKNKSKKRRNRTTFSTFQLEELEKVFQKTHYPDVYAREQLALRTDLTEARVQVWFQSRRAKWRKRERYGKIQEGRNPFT

Chain of ALX4 (Homo sapiens, UniProt Q9H161 200-286, Q225E) (Q9H161 200-286 Q225E): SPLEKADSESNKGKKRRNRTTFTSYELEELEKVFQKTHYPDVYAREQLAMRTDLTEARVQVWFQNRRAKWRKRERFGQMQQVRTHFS
Chain of HESX1 (Homo sapiens, UniProt Q9UBX0 95-180, R109Q) (Q9UBX0 95-180 R109Q): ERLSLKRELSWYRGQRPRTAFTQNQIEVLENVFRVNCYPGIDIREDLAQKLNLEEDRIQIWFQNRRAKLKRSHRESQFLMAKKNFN
Chain of ALX3 (Homo sapiens, UniProt O95076 139-225) (O95076 139-225): as the sequence (O95076 139-225 N203S) above, with S65N counted along it
Chain of ALX4 (Homo sapiens, UniProt Q9H161 200-286) (Q9H161 200-286): as the sequence (Q9H161 200-286 Q225E) above, with E26Q counted along it
Chain of HESX1 (Homo sapiens, UniProt Q9UBX0 95-180) (Q9UBX0 95-180): as the sequence (Q9UBX0 95-180 R109Q) above, with Q15R counted along it
Chain of ALX3 (Homo sapiens, UniProt O95076 139-225, L168Q) (O95076 139-225 L168Q): as the sequence (O95076 139-225 N203S) above, with L30Q, S65N counted along it
Chain of PROP1 (Homo sapiens, UniProt O75360 56-141, R99H) (O75360 56-141 R99H): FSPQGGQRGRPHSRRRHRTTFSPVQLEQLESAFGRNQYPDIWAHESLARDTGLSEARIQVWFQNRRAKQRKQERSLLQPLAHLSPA
Chain of HESX1 (Homo sapiens, UniProt Q9UBX0 95-180, R165K) (Q9UBX0 95-180 R165K): as the sequence (Q9UBX0 95-180 R109Q) above, with Q15R, R71K counted along it
Chain of ALX1 (Homo sapiens, UniProt Q15699 118-204, L144V) (Q15699 118-204 L144V): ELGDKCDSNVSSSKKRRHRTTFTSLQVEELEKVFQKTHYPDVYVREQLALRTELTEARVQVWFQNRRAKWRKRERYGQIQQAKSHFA
Chain of HESX1 (Homo sapiens, UniProt Q9UBX0 95-180, F115L) (Q9UBX0 95-180 F115L): as the sequence (Q9UBX0 95-180 R109Q) above, with Q15R, F21L counted along it
Chain of ALX3 (Homo sapiens, UniProt O95076 139-225, N203Q) (O95076 139-225 N203Q): as the sequence (O95076 139-225 N203S) above, with S65Q counted along it
Chain of ALX1 (Homo sapiens, UniProt Q15699 118-204) (Q15699 118-204): as the sequence (Q15699 118-204 L144V) above, with V27L counted along it
Chain of SHOX (Homo sapiens, UniProt O15266 103-189) (O15266 103-189): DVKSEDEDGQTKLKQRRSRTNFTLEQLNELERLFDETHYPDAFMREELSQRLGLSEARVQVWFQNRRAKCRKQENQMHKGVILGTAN
Chain of SHOX (Homo sapiens, UniProt O15266 103-189, R173C) (O15266 103-189 R173C): as the sequence (O15266 103-189) above, with R71C counted along it
Chain of PROP1 (Homo sapiens, UniProt O75360 56-141, F88S) (O75360 56-141 F88S): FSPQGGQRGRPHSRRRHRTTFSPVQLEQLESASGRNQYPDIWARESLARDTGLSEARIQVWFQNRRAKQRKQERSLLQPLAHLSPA
Chain of HESX1 (Homo sapiens, UniProt Q9UBX0 95-180, P111T) (Q9UBX0 95-180 P111T): as the sequence (Q9UBX0 95-180 R109Q) above, with Q15R, P17T counted along it
Chain of PROP1 (Homo sapiens, UniProt O75360 56-141) (O75360 56-141): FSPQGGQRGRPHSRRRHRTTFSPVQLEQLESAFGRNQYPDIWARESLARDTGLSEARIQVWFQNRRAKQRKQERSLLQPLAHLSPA
Chain of ALX1 (Homo sapiens, UniProt Q15699 118-204, L144R) (Q15699 118-204 L144R): as the sequence (Q15699 118-204 L144V) above, with V27R counted along it
Chain of ALX3 (Homo sapiens, UniProt O95076 139-225, L168V) (O95076 139-225 L168V): as the sequence (O95076 139-225 N203S) above, with L30V, S65N counted along it

Row | Sequence | binding signal (HESX1 [1]) | binding signal (HESX1 [2]) | binding signal (PROP1 [3]) | binding signal (HESX1 [4]) | binding signal (PROP1 [5]) | binding signal (HESX1 [6]) | binding signal (PROP1 [7]) | binding signal (HESX1 [8]) | binding signal (SHOX [9]) | binding signal (ALX4 [10]) | binding signal (ALX4 [11]) | binding signal (ALX1 [12]) | binding signal (ALX3 [13]) | binding signal (SHOX [14]) | binding signal (ALX1 [15]) | binding signal (ALX3 [16]) | binding signal (ALX3 [17]) | binding signal (ALX3 [18]) | binding signal (ALX1 [19]) | binding signal (ALX3 [20])
1 | CCAGGTCC | 6.37 upbm affinity estimate (log intensity, higher = more binding, comparable within an allelic series) | 6.39 upbm affinity estimate (log intensity, higher = more binding, comparable within an allelic series) | 6.63 upbm affinity estimate (log intensity, higher = more binding, comparable within an allelic series) | 6.29 upbm affinity estimate (log intensity, higher = more binding, comparable within an allelic series) | 6.65 upbm affinity estimate (log intensity, higher = more binding, comparable within an allelic series) | 6.38 upbm affinity estimate (log intensity, higher = more binding, comparable within an allelic series) | 6.38 upbm affinity estimate (log intensity, higher = more binding, comparable within an allelic series) | 6.42 upbm affinity estimate (log intensity, higher = more binding, comparable within an allelic series) | – | – | – | – | – | – | – | – | – | – | – | –
2 | ACAATTAA | 12.1 upbm affinity estimate (log intensity, higher = more binding, comparable within an allelic series) | 12.2 upbm affinity estimate (log intensity, higher = more binding, comparable within an allelic series) | 11.2 upbm affinity estimate (log intensity, higher = more binding, comparable within an allelic series) | 8.86 upbm affinity estimate (log intensity, higher = more binding, comparable within an allelic series) | 11.1 upbm affinity estimate (log intensity, higher = more binding, comparable within an allelic series) | 10.8 upbm affinity estimate (log intensity, higher = more binding, comparable within an allelic series) | 7.71 upbm affinity estimate (log intensity, higher = more binding, comparable within an allelic series) | 7.77 upbm affinity estimate (log intensity, higher = more binding, comparable within an allelic series) | 11.6 upbm affinity estimate (log intensity, higher = more binding, comparable within an allelic series) | 13.7 upbm affinity estimate (log intensity, higher = more binding, comparable within an allelic series) | 12.9 upbm affinity estimate (log intensity, higher = more binding, comparable within an allelic series) | 11.4 upbm affinity estimate (log intensity, higher = more binding, comparable within an allelic series) | 8.46 upbm affinity estimate (log intensity, higher = more binding, comparable within an allelic series) | 9.44 upbm affinity estimate (log intensity, higher = more binding, comparable within an allelic series) | 11.1 upbm affinity estimate (log intensity, higher = more binding, comparable within an allelic series) | 12.3 upbm affinity estimate (log intensity, higher = more binding, comparable within an allelic series) | 10.4 upbm affinity estimate (log intensity, higher = more binding, comparable within an allelic series) | 9.93 upbm affinity estimate (log intensity, higher = more binding, comparable within an allelic series) | 12 upbm affinity estimate (log intensity, higher = more binding, comparable within an allelic series) | 8.59 upbm affinity estimate (log intensity, higher = more binding, comparable within an allelic series)
3 | ATTAATAG | 10.6 upbm affinity estimate (log intensity, higher = more binding, comparable within an allelic series) | 10.6 upbm affinity estimate (log intensity, higher = more binding, comparable within an allelic series) | – | 8.2 upbm affinity estimate (log intensity, higher = more binding, comparable within an allelic series) | – | 9.29 upbm affinity estimate (log intensity, higher = more binding, comparable within an allelic series) | – | 7.97 upbm affinity estimate (log intensity, higher = more binding, comparable within an allelic series) | – | – | – | – | 8.58 upbm affinity estimate (log intensity, higher = more binding, comparable within an allelic series) | – | – | – | – | – | – | –
4 | CAAATTAA | 11.5 upbm affinity estimate (log intensity, higher = more binding, comparable within an allelic series) | 11.5 upbm affinity estimate (log intensity, higher = more binding, comparable within an allelic series) | 11 upbm affinity estimate (log intensity, higher = more binding, comparable within an allelic series) | 8.49 upbm affinity estimate (log intensity, higher = more binding, comparable within an allelic series) | 10.7 upbm affinity estimate (log intensity, higher = more binding, comparable within an allelic series) | 10.1 upbm affinity estimate (log intensity, higher = more binding, comparable within an allelic series) | 7.49 upbm affinity estimate (log intensity, higher = more binding, comparable within an allelic series) | 7.67 upbm affinity estimate (log intensity, higher = more binding, comparable within an allelic series) | 11.7 upbm affinity estimate (log intensity, higher = more binding, comparable within an allelic series) | 13.7 upbm affinity estimate (log intensity, higher = more binding, comparable within an allelic series) | 12.9 upbm affinity estimate (log intensity, higher = more binding, comparable within an allelic series) | 11.6 upbm affinity estimate (log intensity, higher = more binding, comparable within an allelic series) | 8.38 upbm affinity estimate (log intensity, higher = more binding, comparable within an allelic series) | 9.3 upbm affinity estimate (log intensity, higher = more binding, comparable within an allelic series) | 11.1 upbm affinity estimate (log intensity, higher = more binding, comparable within an allelic series) | 12.4 upbm affinity estimate (log intensity, higher = more binding, comparable within an allelic series) | 10.4 upbm affinity estimate (log intensity, higher = more binding, comparable within an allelic series) | 9.81 upbm affinity estimate (log intensity, higher = more binding, comparable within an allelic series) | 12.1 upbm affinity estimate (log intensity, higher = more binding, comparable within an allelic series) | 8.48 upbm affinity estimate (log intensity, higher = more binding, comparable within an allelic series)
5 | CCCAATTA | 13.2 upbm affinity estimate (log intensity, higher = more binding, comparable within an allelic series) | 13.1 upbm affinity estimate (log intensity, higher = more binding, comparable within an allelic series) | 11.6 upbm affinity estimate (log intensity, higher = more binding, comparable within an allelic series) | 9.78 upbm affinity estimate (log intensity, higher = more binding, comparable within an allelic series) | 11.8 upbm affinity estimate (log intensity, higher = more binding, comparable within an allelic series) | 11.7 upbm affinity estimate (log intensity, higher = more binding, comparable within an allelic series) | 7.5 upbm affinity estimate (log intensity, higher = more binding, comparable within an allelic series) | 8.14 upbm affinity estimate (log intensity, higher = more binding, comparable within an allelic series) | 12.5 upbm affinity estimate (log intensity, higher = more binding, comparable within an allelic series) | 13.9 upbm affinity estimate (log intensity, higher = more binding, comparable within an allelic series) | 13.5 upbm affinity estimate (log intensity, higher = more binding, comparable within an allelic series) | 11.9 upbm affinity estimate (log intensity, higher = more binding, comparable within an allelic series) | 8.37 upbm affinity estimate (log intensity, higher = more binding, comparable within an allelic series) | 9.78 upbm affinity estimate (log intensity, higher = more binding, comparable within an allelic series) | 11.6 upbm affinity estimate (log intensity, higher = more binding, comparable within an allelic series) | 12.6 upbm affinity estimate (log intensity, higher = more binding, comparable within an allelic series) | 10.7 upbm affinity estimate (log intensity, higher = more binding, comparable within an allelic series) | 10.2 upbm affinity estimate (log intensity, higher = more binding, comparable within an allelic series) | 12.5 upbm affinity estimate (log intensity, higher = more binding, comparable within an allelic series) | 8.52 upbm affinity estimate (log intensity, higher = more binding, comparable within an allelic series)
6 | ATAATTGG | 13.5 upbm affinity estimate (log intensity, higher = more binding, comparable within an allelic series) | 13.4 upbm affinity estimate (log intensity, higher = more binding, comparable within an allelic series) | 11.7 upbm affinity estimate (log intensity, higher = more binding, comparable within an allelic series) | 10 upbm affinity estimate (log intensity, higher = more binding, comparable within an allelic series) | 12 upbm affinity estimate (log intensity, higher = more binding, comparable within an allelic series) | 12.1 upbm affinity estimate (log intensity, higher = more binding, comparable within an allelic series) | 7.6 upbm affinity estimate (log intensity, higher = more binding, comparable within an allelic series) | 8.41 upbm affinity estimate (log intensity, higher = more binding, comparable within an allelic series) | 12.6 upbm affinity estimate (log intensity, higher = more binding, comparable within an allelic series) | 14 upbm affinity estimate (log intensity, higher = more binding, comparable within an allelic series) | 13.7 upbm affinity estimate (log intensity, higher = more binding, comparable within an allelic series) | 12 upbm affinity estimate (log intensity, higher = more binding, comparable within an allelic series) | 8.37 upbm affinity estimate (log intensity, higher = more binding, comparable within an allelic series) | 9.98 upbm affinity estimate (log intensity, higher = more binding, comparable within an allelic series) | 11.7 upbm affinity estimate (log intensity, higher = more binding, comparable within an allelic series) | 12.6 upbm affinity estimate (log intensity, higher = more binding, comparable within an allelic series) | 10.9 upbm affinity estimate (log intensity, higher = more binding, comparable within an allelic series) | 10.4 upbm affinity estimate (log intensity, higher = more binding, comparable within an allelic series) | 12.6 upbm affinity estimate (log intensity, higher = more binding, comparable within an allelic series) | 8.55 upbm affinity estimate (log intensity, higher = more binding, comparable within an allelic series)
7 | TAATTGGA | 13.4 upbm affinity estimate (log intensity, higher = more binding, comparable within an allelic series) | 13.3 upbm affinity estimate (log intensity, higher = more binding, comparable within an allelic series) | 11.8 upbm affinity estimate (log intensity, higher = more binding, comparable within an allelic series) | 9.97 upbm affinity estimate (log intensity, higher = more binding, comparable within an allelic series) | 12 upbm affinity estimate (log intensity, higher = more binding, comparable within an allelic series) | 11.9 upbm affinity estimate (log intensity, higher = more binding, comparable within an allelic series) | 7.7 upbm affinity estimate (log intensity, higher = more binding, comparable within an allelic series) | 8.04 upbm affinity estimate (log intensity, higher = more binding, comparable within an allelic series) | 12.6 upbm affinity estimate (log intensity, higher = more binding, comparable within an allelic series) | 14 upbm affinity estimate (log intensity, higher = more binding, comparable within an allelic series) | 13.7 upbm affinity estimate (log intensity, higher = more binding, comparable within an allelic series) | 12 upbm affinity estimate (log intensity, higher = more binding, comparable within an allelic series) | 8.38 upbm affinity estimate (log intensity, higher = more binding, comparable within an allelic series) | 9.96 upbm affinity estimate (log intensity, higher = more binding, comparable within an allelic series) | 11.7 upbm affinity estimate (log intensity, higher = more binding, comparable within an allelic series) | 12.7 upbm affinity estimate (log intensity, higher = more binding, comparable within an allelic series) | 10.9 upbm affinity estimate (log intensity, higher = more binding, comparable within an allelic series) | 10.3 upbm affinity estimate (log intensity, higher = more binding, comparable within an allelic series) | 12.7 upbm affinity estimate (log intensity, higher = more binding, comparable within an allelic series) | 8.55 upbm affinity estimate (log intensity, higher = more binding, comparable within an allelic series)
8 | AATTAGTA | 11.7 upbm affinity estimate (log intensity, higher = more binding, comparable within an allelic series) | 11.7 upbm affinity estimate (log intensity, higher = more binding, comparable within an allelic series) | 11 upbm affinity estimate (log intensity, higher = more binding, comparable within an allelic series) | 9.01 upbm affinity estimate (log intensity, higher = more binding, comparable within an allelic series) | 11 upbm affinity estimate (log intensity, higher = more binding, comparable within an allelic series) | 10.5 upbm affinity estimate (log intensity, higher = more binding, comparable within an allelic series) | 7.8 upbm affinity estimate (log intensity, higher = more binding, comparable within an allelic series) | 7.68 upbm affinity estimate (log intensity, higher = more binding, comparable within an allelic series) | 11.6 upbm affinity estimate (log intensity, higher = more binding, comparable within an allelic series) | 13.7 upbm affinity estimate (log intensity, higher = more binding, comparable within an allelic series) | 12.9 upbm affinity estimate (log intensity, higher = more binding, comparable within an allelic series) | 11.7 upbm affinity estimate (log intensity, higher = more binding, comparable within an allelic series) | 8.49 upbm affinity estimate (log intensity, higher = more binding, comparable within an allelic series) | 9.25 upbm affinity estimate (log intensity, higher = more binding, comparable within an allelic series) | 11.2 upbm affinity estimate (log intensity, higher = more binding, comparable within an allelic series) | 12.3 upbm affinity estimate (log intensity, higher = more binding, comparable within an allelic series) | 10.4 upbm affinity estimate (log intensity, higher = more binding, comparable within an allelic series) | 9.94 upbm affinity estimate (log intensity, higher = more binding, comparable within an allelic series) | 12.3 upbm affinity estimate (log intensity, higher = more binding, comparable within an allelic series) | 8.57 upbm affinity estimate (log intensity, higher = more binding, comparable within an allelic series)
